Experimental data from PubChem BioAssay (NCATS).
Results filed as inconclusive are left out. Active and inactive are the calls of the source. Calls come from the whole dose curve; as a rule, active = well fitted inhibition curve with a large enough effect; inconclusive = small, poorly fitted or top-dose-only effect; inactive = no such curve, though single readings can be large or run the other way.
Potency is the fitted concentration of half-maximal effect.

Assay: qHTS Screen of the MIPE 4.0 Collection Against Ewings Sarcoma (TC32) (AID 1259256); note: nearly all actives have a fitted effect of over 45% in size;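 for viability (percent of control): 100% = DMSO-treated cells and 0% = medium-only wells without cells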
Conditions: TC32 Ewing sarcoma viability, CellTiter-Glo, 48 h; series mostly up to 45.8 µM; viability (percent of control): at the top concentration
Source text: There is a large unmet medical need for treatments for Ewing sarcoma, a pediatric sarcoma. We sought to identify compounds that inhibited Ewing sarcoma cells in vitro with the goal to then test promising drugs in two drug combinations in vitro to look for synergistic drug combinations. Promising combinations would then proceed to additional validation, including in vivo testing.
Using the NCATS developed oncology compound library called the Mechanism of Interrogation Plate (MIPE), four Ewing sarcoma cell lines were evaluated (TC32, TC71, RDES, EW8). Compounds, in a 12-point titration series, were incubated with cells for 48 hours and the read out was cell viability (CellTiter-Glo from Promega). These initial experiments were used to select appropriate concentrations of each single agent for subsequent two-drug matrix combinations such that the concentrations in the matrices would span both activity and non-activity.
Cells, in the log phase of growth, were seeded in 5 uL of RPMI plus 5% FBS, […] L-glutamine, 100 U/ml penicillin and 100 ug/ml streptomycin into 1536-well solid-bottom white tissue culture treated Greiner Bio One Plates (789173-F) using a MultiDrop Combi (Thermofisher Scientific) dispenser and a small sterile cassette. One column was media alone to be used as a :"no cells" control. The plates were then covered with sterilized stainless steel gasketed lids from Kalypsys. After allowing cells to attach for 4 hours, 23 nL of test compound or control (negative control DMSO and positive control 9.2 uM Bortezomib-final) were added from a 1536-well polypropylene compound source plate to each well using a 1536 head pin tool from Kalypsys. Cells were then incubated for 48 hours at 37C, 95% relative humidity and 5% CO2. After 48 hours, plates were removed from the incubator and 3 uL of CellTiter-Glo (Promega) was added using an Aurora Flying Reagent Dispenser Bioraptor. Plates were incubated at room temperature for 10 minutes prior to reading the luminescence on the Viewlux (PerkinElmer). The relative luciferase units are used to calculate the percent activity using the activity of DMSO in the cells and no cells columns for normalization of no inhibition and full inhibition respectively.
In the case of `CCc1cnn2c(NCc3ccc[n+]([O-])c3)cc(N3CCCC[C@@H]3CCO)nc12`, the Potency is reported as 23.5 nM (active). With `COc1cc([C@@H]2c3cc4c(cc3[C@@H](O[C@@H]3O[C@@H]5CO[C@@H](c6cccs6)O[C@@H]5[C@H](O)[C@@H]3O)[C@H]3COC(=O)[C@H]23)OCO4)cc(OC)c1O` the “viability (percent of control)” value was 21.7% (inactive). For `Cc1ccc([N+](=O)[O-])cc1S(=O)(=O)N(C)N=Cc1cnc2ccc(Br)cn12`, the Potency was 46.9 nM (active). In the case of `COc1ccc(CCC(=O)c2c(O)cc(O[C@@H]3O[C@H](CO)[C@@H](O)[C@H](O)[C@@H]3O[C@@H]3O[C@@H](C)[C@H](O)[C@@H](O)[C@@H]3O)cc2O)cc1O`, the Potency is reported as 9350 nM (active). With `CC(=O)SCC(Cc1ccccc1)C(=O)NCC(=O)OCc1ccccc1` (stereo not given) the Potency was 743 nM (active). For `C[C@H](O)[C@@H]1C(=O)N2C(C(=O)O)=C(S[C@@H]3CN[C@H](CNS(N)(=O)=O)C3)[C@@H](C)[C@@H]12`, the “viability (percent of control)” value was 138% (inactive). With `CC(C)(C)[C@H](NC(=O)c1ccc(N)c(Cl)c1)C(=O)N1CCC[C@@H]1C(=O)N[C@H](C#N)CC(=O)O` the viability (percent of control) was 127% [at 3.51 µM] (inactive). In the case of `C[C@H](CCC(=O)O)[C@H]1CC[C@H]2[C@@H]3[C@H](O)C[C@@H]4C[C@H](O)CC[C@]4(C)[C@@H]3CC[C@]12C`, the “viability (percent of control)” value is reported as 140% (inactive). In the case of `N#CNC(=NCCCCCCOc1ccc(Cl)cc1)Nc1ccncc1`, the “viability (percent of control)” value is reported as 7.66% (inactive). In the case of `O=C1NC(=O)C(=Cc2ccc3nccc(-c4ccncc4)c3c2)S1`, the Potency is reported as 74.3 nM (active). For `O=C1NC(O)CCN1[C@@H]1O[C@H](CO)[C@H](O)[C@H]1O` (stereo not given in full), the “viability (percent of control)” value was 141% (inactive). In the case of `NC(=O)c1ncn([C@@H]2O[C@H](CO)[C@@H](O)[C@@H]2O)c1O`, the “viability (percent of control)” value is reported as 132% (inactive). With `N[C@H]1CN(c2c(F)cc3c(=O)c(C(=O)O)cn(C4C[C@@H]4F)c3c2Cl)CC12CC2` (stereo not given in full) the Potency was 3.3 nM (active). In the case of `CCc1c(O)cc(O)c(C(=O)c2ccc(OCCN3CCOCC3)c(OC)c2)c1CC(=O)N(CCOC)CCOC`, the Potency is reported as 526 nM (active). With `CON=C(C(=O)N[C@@H]1C(=O)N2C(C(=O)O)=C(Cn3ccc(=N)n3CCO)CS[C@H]12)c1csc(N)n1` the “viability (percent of control)” value was 111% (inactive). For `CC(C)Oc1ccc(C(=O)N[C@H](CNC(=O)CN(C)C)Cc2ccc(-c3cn4cccc([C@H](C)O)c4n3)cc2)cc1Cl`, the Potency was 4.2 nM (active). In the case of `C[C@H]1[C@@H](OC(=O)CCC(=O)O)O[C@@H]2O[C@@]3(C)CC[C@@H]4[C@H](C)CC[C@@H]1[C@@]24OO3`, the Potency is reported as 9350 nM (active). For `Oc1cc2c(cc1O)C1c3ccc(O)c(O)c3OCC1(O)C2` (stereo not given), the “viability (percent of control)” value was 105% (inactive). In the case of `C[C@](Cc1c[nH]c2ccccc12)(NC(=O)OC1C2CC3CC(C2)CC1C3)C(=O)NC[C@H](NC(=O)CCC(=O)O)c1ccccc1` (stereo not given in full), the “viability (percent of control)” value is reported as 118% (inactive). With `COc1ccc(Nc2nccc(NCCO)n2)cc1` the “viability (percent of control)” value was 107% (inactive). In the case of `C[C@H]1COc2c(N3CCN(C)CC3)c(F)cc3c(=O)c(C(=O)O)cn1c23`, the “viability (percent of control)” value is reported as 56.6% (inactive). With `CN(C)CC(=O)N1CCC(c2ccc(NC(=O)c3ncc(C#N)[nH]3)c(C3=CCCCC3)c2)CC1` the Potency was 20900 nM (active). For `COc1ccnc2[nH]cc(C(=O)C(=O)N3CCN(C(=O)c4ccccc4)C[C@@H]3C)c12`, the Potency was 4180 nM (active). For `c1ccc(CNc2nc(NCc3ccccc3)c3ccccc3n2)cc1`, the Potency was 23500 nM (active). In the case of `O=C(C=CC=Cc1ccc2c(c1)OCO2)N1CCCCC1`, the “viability (percent of control)” value is reported as 106% (inactive). In the case of `COc1cccc2c1C(=O)c1c(O)c3c(c(O)c1C2=O)C[C@@](O)(C(=O)CO)C[C@H]3O[C@H]1C[C@H](N)[C@H](O)[C@H](C)O1`, the “viability (percent of control)” value is reported as 73.5% (inactive). In the case of `COc1cc([C@@H]2c3cc4c(cc3[C@H](O)[C@H]3COC(=O)[C@@H]23)OCO4)cc(OC)c1OC`, the Potency is reported as 37.2 nM (active). For `O=c1[nH]c(=O)n([C@H]2C[C@@H](O)[C@@H](CO)O2)cc1C=CBr`, the “viability (percent of control)” value was 124% (inactive). For `CN(C)CC[C@H](c1ccc(Cl)cc1)c1ccccn1`, the “viability (percent of control)” value was 125% (inactive). In the case of `CC(=O)OCC(=O)[C@@]1(O)CC[C@H]2[C@@H]3CCC4=CC(=O)CC[C@]4(C)[C@@H]3C(=O)C[C@@]21C`, the “viability (percent of control)” value is reported as 122% (inactive). In the case of `O=C1CSC(=O)N1C(CCc1ccncc1)COc1ccc(-c2cccc([N+](=O)[O-])c2)cc1` (stereo not given), the Potency is reported as 6620 nM (active). In the case of `O=C1c2cccc(O)c2C(=O)c2c(O)cc(CO)cc21`, the “viability (percent of control)” value is reported as 114% (inactive). In the case of `C[C@@H](Oc1ccc2[nH]nc(C=Cc3cnn(CCO)c3)c2c1)c1c(Cl)cncc1Cl`, the Potency is reported as 264 nM (active). In the case of `O=C(C=CC#Cc1cccc(NS(=O)(=O)c2ccccc2)c1)NO`, the Potency is reported as 833 nM (active). For `CCCCCCCCCCCC(CC1OC(=O)C1CCCCCC)OC(=O)C(CC(C)C)NC=O` (stereo not given), the “viability (percent of control)” value was 136% (inactive). In the case of `NC(=O)N1CCC(CC(=O)N2CCC([C@H]3c4ncc(Br)cc4CCc4cc(Cl)cc(Br)c43)CC2)CC1`, the Potency is reported as 372 nM (active). In the case of `O=C(O)C(=O)Nc1cccc(C2=NN=N[N]2)c1`, the “viability (percent of control)” value is reported as 119% (inactive). With `CCOC(=O)N1CCN([N+]([O-])=NOc2ccc([N+](=O)[O-])cc2C#N)CC1` the Potency was 2640 nM (active). For `C[C@H](NCc1ccc(OCc2cccc(F)c2)cc1)C(N)=O`, the Potency was 14800 nM (active). With `Oc1cc(-c2nc(-c3ccccc3)[nH]c2-c2ccncc2)ccc1Cl` the Potency was 18700 nM (active).
